# Source: PubChem BioAssay AID1159580 (chemical genetic matrix, 2015)
# “And” between values parts separate entries of the source, which are not always exact repeats. Equal entries are not always repeated. The campaign covered roughly 5,500 compounds. About 2,000 (36%) were called active. Not shown: some 18% with an inconclusive outcome. Some of the results follow. Unmarked numbers belong to inactive results. Rule as the data show it: active = normalized growth mostly below about 0.91 (no sharp cut-off); inconclusive = no clear call, values can overlap the other calls; inactive = mostly above about 0.92.
# Test: chemical genetic growth profiling, strain panel (AID 1159580);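 also: tested at 20 µM; growth read once vehicle control cultures reached saturation at 30 °C; 1 = growth at the plate median or of vehicle wells; lower values mean less growth of the strain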
# Details: S. cerevisiae deletion strains, growth OD
smiles,measurement,setting,value
CCCCNc1ccc(C(=O)OCCN(C)C)cc1,normalized growth,"locus YAL013W, strain DEP1, stronger effect = lower value",1.01
same,normalized growth,"locus YAL021C, strain ccr4, stronger effect = lower value",0.978
same,normalized growth,"locus YAL026C, strain drs2, stronger effect = lower value",1.02
same,normalized growth,"locus YAL030W, strain snc1, stronger effect = lower value",0.999
same,normalized growth,"locus YAL040C, strain CLN3, stronger effect = lower value",0.929
same,normalized growth,"locus YBL061C, strain skt5, stronger effect = lower value",1.02
same,normalized growth,"locus YBR009C, strain hhf1, stronger effect = lower value",0.978
same,normalized growth,"locus YBR021W, strain FUR4, stronger effect = lower value",1.02
same,normalized growth,"locus YBR023C, strain chs3, stronger effect = lower value",1.01
same,normalized growth,"locus YBR171W, strain sec66, stronger effect = lower value",1.02
same,normalized growth,"locus YBR229C, strain ROT2, stronger effect = lower value",1.01
same,normalized growth,"locus YBR231C, strain swc5, stronger effect = lower value",1
same,normalized growth,"locus YBR279W, strain paf1, stronger effect = lower value",1.01
same,normalized growth,"locus YCL011C, strain gbp2, stronger effect = lower value",1.03
same,normalized growth,"locus YCL016C, strain dcc1, stronger effect = lower value",1.02
same,normalized growth,"locus YCL029C, strain bik1, stronger effect = lower value",1.01
same,normalized growth,"locus YCL061C, strain MRC1 (second series), stronger effect = lower value",1.01
same,normalized growth,"locus YCL069W, strain vba3, stronger effect = lower value",1.01
same,normalized growth,"locus YCR088W, strain abp1, stronger effect = lower value",1.01
same,normalized growth,"locus YDL005C, strain med2, stronger effect = lower value",1.01
same,normalized growth,"locus YDL035C, strain GPR1, stronger effect = lower value",1.01
same,normalized growth,"locus YDL040C, strain nat1, stronger effect = lower value",1.01
same,normalized growth,"locus YDL074C, strain BRE1, stronger effect = lower value",1.02
same,normalized growth,"locus YDL101C, strain DUN1, stronger effect = lower value",1.01
same,normalized growth,"locus YDL134C, strain PPH21, stronger effect = lower value",1.01
same,normalized growth,"locus YDL185W, strain tfp1, stronger effect = lower value",1.02
same,normalized growth,"locus YDL192W, strain arf1, stronger effect = lower value",1.01
same,normalized growth,"locus YDR001C, strain nth1, stronger effect = lower value",1.01
same,normalized growth,"locus YDR069C, strain doa4, stronger effect = lower value",0.991
same,normalized growth,"locus YDR101C, strain arx1, stronger effect = lower value",1.01
same,normalized growth,"locus YDR137W, strain rgp1, stronger effect = lower value",1.17 [resistant] (active)
same,normalized growth,"locus YDR150W, strain NUM1, stronger effect = lower value",1.01
same,normalized growth,"locus YDR159W, strain sac3, stronger effect = lower value",1.01
same,normalized growth,"locus YDR162C, strain NBP2, stronger effect = lower value",0.998
same,normalized growth,"locus YDR195W, strain ref2",0.952
same,normalized growth,"locus YDR297W, strain sur2, stronger effect = lower value",1.02
same,normalized growth,"locus YDR318W, strain mcm21, stronger effect = lower value",1.02
same,normalized growth,"locus YDR334W, strain swr1, stronger effect = lower value",1.04
same,normalized growth,"locus YDR335W, strain msn5, stronger effect = lower value",1.04
same,normalized growth,"locus YDR363W, strain ESC2, stronger effect = lower value",1.01
same,normalized growth,"locus YDR388W, stronger effect = lower value",1.02
same,normalized growth,"locus YDR392W, strain spt3, stronger effect = lower value",1.09
same,normalized growth,"locus YDR502C, strain sam2, stronger effect = lower value",1
same,normalized growth,"locus YEL003W, strain gim4, stronger effect = lower value",1.01
same,normalized growth,"locus YEL037C, strain rad23, stronger effect = lower value",1.02
same,normalized growth,"locus YEL061C, strain CIN8 (second series), stronger effect = lower value",1.02
same,normalized growth,"locus YEL061C, strain CIN8, stronger effect = lower value",1.01
same,normalized growth,"locus YER002W, strain NOP16, stronger effect = lower value",0.995
same,normalized growth,"locus YER015W, strain faa2, stronger effect = lower value",1.01
same,normalized growth,"locus YER016W, strain bim1, stronger effect = lower value",1.02
same,normalized growth,"locus YER110C, stronger effect = lower value",1.02
same,normalized growth,"locus YER111C, strain swi4, stronger effect = lower value",1.01
same,normalized growth,"locus YER155C, strain BEM2 (second series), stronger effect = lower value",0.95
same,normalized growth,"locus YER155C, strain BEM2, stronger effect = lower value",0.999
same,normalized growth,"locus YER167W, strain BCK2, stronger effect = lower value",1.01
same,normalized growth,"locus YFR010W, strain ubp6, stronger effect = lower value",0.991
same,normalized growth,"locus YGL078C, strain dbp3, stronger effect = lower value",1.02
same,normalized growth,"locus YGL086W, strain mad1, stronger effect = lower value",0.997
same,normalized growth,"locus YGL167C, strain pmr1, stronger effect = lower value",1.01
same,normalized growth,"locus YGL173C, strain kem1, stronger effect = lower value",1
same,normalized growth,"locus YGL227W, strain vid30, stronger effect = lower value",1.01
same,normalized growth,"locus YGL240W, strain doc1, stronger effect = lower value",1.01
same,normalized growth,"locus YGL248W, strain PDE1, stronger effect = lower value",0.998
same,normalized growth,"locus YGL253W, strain hxk2, stronger effect = lower value",1.03
same,normalized growth,"locus YGR078C, strain PAC10, stronger effect = lower value",1.01
same,normalized growth,"locus YGR135W, strain pre9, stronger effect = lower value",1
same,normalized growth,"locus YGR229C, strain SMI1, stronger effect = lower value",1.03
same,normalized growth,"locus YGR252W, strain gcn5, stronger effect = lower value",0.915
same,normalized growth,"locus YHR013C, strain ard1, stronger effect = lower value",0.993
same,normalized growth,"locus YHR027C, strain rpn1, stronger effect = lower value",1.01
same,normalized growth,"locus YHR030C, strain SLT2, stronger effect = lower value",1.01 and 0.96
same,normalized growth,"locus YHR079C, strain IRE1 (second series), stronger effect = lower value",1.02
same,normalized growth,"locus YHR079C, strain IRE1, stronger effect = lower value",0.977
same,normalized growth,"locus YHR094C, strain hxt1, stronger effect = lower value",1.02
same,normalized growth,"locus YHR129C, strain ARP1, stronger effect = lower value",1
same,normalized growth,"locus YHR142W, strain chs7, stronger effect = lower value",1.06
same,normalized growth,"locus YHR200W, strain rpn10, stronger effect = lower value",1.02
same,normalized growth,"locus YIL066C, strain RNR3, stronger effect = lower value",1.01
same,normalized growth,"locus YIL073C, strain SPO22, stronger effect = lower value",1.04
same,normalized growth,"locus YIL125W, strain kgd1, stronger effect = lower value",1.02
same,normalized growth,"locus YIR030C, strain dcg1, stronger effect = lower value",1.02
same,normalized growth,"locus YJL092W, strain hpr5, stronger effect = lower value",1.02
same,normalized growth,"locus YJL095W, strain BCK1 (second series), stronger effect = lower value",1.02
same,normalized growth,"locus YJL095W, strain BCK1, stronger effect = lower value",0.991 and 0.961
same,normalized growth,"locus YJL115W, strain asf1, stronger effect = lower value",1.03
same,normalized growth,"locus YJL129C, strain trk1, stronger effect = lower value",1.01
same,normalized growth,"locus YJL134W, strain LCB3, stronger effect = lower value",1
same,normalized growth,"locus YJL154C, strain vps35, stronger effect = lower value",1.01
same,normalized growth,"locus YJL164C, strain tpk1, stronger effect = lower value",0.996
same,normalized growth,"locus YJL166W, strain qcr8, stronger effect = lower value",1.02
same,normalized growth,"locus YJL168C, strain set2, stronger effect = lower value",1.02
same,normalized growth,"locus YJL187C, strain SWE1 (second series), stronger effect = lower value",1.01
same,normalized growth,"locus YJR043C, strain POL32, stronger effect = lower value",1.02
same,normalized growth,"locus YJR066W, strain TOR1, stronger effect = lower value",0.926
